About 2,400 (0.67%) of roughly 360,000 compounds were called active.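 How the source made its calls: active means activation above a run cutoff, the mean activation of all tested compounds plus 3 SD (cut at about 14% in these data); inactive means the rest.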 Only a selection was taken, and actives are over-represented in it overall.
What follows are compounds tested against 5-hydroxytryptamine receptor 2A (Mus musculus) (UniProt P35363) (assay: mouse Htr2a agonists via beta-arrestin recruitment, primary screen, cell-based, luminescence (AID 624169;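 further: 0% = plate median of compound wells and 100% = 30 µM serotonin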)). Details: CHO-K1 mHTR2A beta-arrestin complementation, at 7.6 µM, stronger effect = higher value, percent of 30 µM serotonin response.
Chain of 5-hydroxytryptamine receptor 2A (Mus musculus) (P35363 whole entry, looked up): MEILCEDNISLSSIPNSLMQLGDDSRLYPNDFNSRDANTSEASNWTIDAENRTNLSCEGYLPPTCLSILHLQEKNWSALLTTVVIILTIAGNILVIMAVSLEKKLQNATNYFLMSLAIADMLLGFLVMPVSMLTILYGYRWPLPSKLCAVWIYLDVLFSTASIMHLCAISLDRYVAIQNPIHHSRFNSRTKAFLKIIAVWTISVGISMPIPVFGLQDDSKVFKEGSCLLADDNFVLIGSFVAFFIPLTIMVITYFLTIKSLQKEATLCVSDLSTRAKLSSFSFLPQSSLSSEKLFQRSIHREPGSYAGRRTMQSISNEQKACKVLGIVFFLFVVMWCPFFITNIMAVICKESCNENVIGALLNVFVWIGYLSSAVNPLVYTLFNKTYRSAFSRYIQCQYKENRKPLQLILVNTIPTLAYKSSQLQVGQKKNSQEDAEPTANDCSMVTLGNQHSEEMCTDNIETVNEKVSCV

activation, inactive:
O=S(=O)(Nc1cccc(-c2ccc(N3CCOCC3)nn2)c1)c1ccc(Cl)c(Cl)c1 -3.29%
CCOC(=O)N1CCN(C(=O)C[C@@H]2C[C@@]3(C(=O)OC)CCCCC=C3N(CCC3=CCCCC3)C2=O)CC1 -5.86%
C=CCNC(=O)C12CC3CC(C1)CC(C(=O)NCC=C)(C3)C2 -0.48%
CCOC(=O)c1cccc(NC(=O)C2CCCN(S(=O)(=O)c3cnc[nH]3)C2)c1 (centres undefined) 9.95%
Cc1ccc(CCNC(=O)CN2C(=O)CSc3ccc(S(=O)(=O)N4CCOCC4)cc32)cc1 -3.24%
CCn1c(SCC(=O)NCC2CCCO2)nc2ccccc21 (centres undefined) 2.38%
COC(=O)[C@@]1(Cc2ccc(F)cc2)[C@H]2c3cc(C(=O)N4CCCC4)n(Cc4ccc(OC(F)(F)F)cc4)c3C[C@H]2CN1C(=O)c1ccccc1 1.1%
Cc1ccccc1NC(=O)CCOc1ccccc1 4.29%
O=C(Nc1nnc([C@H]2C[C@H](O)[C@@H](CO)O2)s1)c1cccc(Cl)c1 5.77%
CSc1ncnc2c1ncn2CCCNCc1ccco1 5.16%
COc1ccc2c(c1)C(=C(C#N)C#N)C(=O)N2CCc1ccccc1 -0.11%
CC1CCCC(NC(=O)c2cc(-c3ccncc3)nc3ccccc23)C1C (centres undefined) -0.93%
CCOP(=O)(OCC)C(Nc1ccc([N+](=O)[O-])cc1)c1ccc(Cl)cc1 (centres undefined) -5.36%
O=C(COc1ccc2c(c1)CCC2)N1CCN(c2ccc(F)cc2)CC1 -4.42%
O=C(c1cc2ccccc2o1)N1CCN(Cc2ccccc2)CC1 -4.53%
CC(C)(C)NC(=O)NC(=O)CN1CCC(Cc2ccccc2)CC1 0.69%
Cc1nc2ccc(NC(=O)C3CCCCC3)cc2s1 5.67%
C/C(=N/NC(=O)c1ccc(Br)o1)c1ccc(C)o1 0.28%
COc1ccc(N2CCN(S(=O)(=O)c3cc4c5c(c3)C(C)C(=O)N5CCC4)CC2)cc1 (centres undefined) 4.42%
CN(c1ccccc1)S(=O)(=O)c1ccc(C(=O)N2CCN(c3ccccc3Cl)CC2)cc1 -7.83%
CN[C@H]1C[C@H]2c3cc(Oc4ccccc4C)ccc3CCN2C(=O)[C@H]1[C@H](C)O 0.5%
Cc1ccc(/C=C/C(=O)OCC(=O)NCc2ccc(Cl)cc2)o1 -2.51%
CC1CCN(C(=O)COC(=O)c2cc(S(=O)(=O)N3CCOCC3)ccc2Cl)CC1 -1.57%
CCc1nc2c(OCCc3cccc(OC)c3)cccn2c1N(C)C(=O)c1ccc(C)cc1 -1.71%
COC(=O)c1ccc(-c2c(-c3ccccc3)ncc3cc(OC)c(OC)cc23)cc1 6.54%
Cc1ccc2cc(CN(c3ccc(C)c(C)c3)S(C)(=O)=O)c(=O)[nH]c2c1 -0.92%
Cn1c2c(c(=O)n(C)c1=O)C1c3ccccc3OCC1C(C)(C)O2 (centres undefined) -0.33%
N#Cc1c(-c2ccc(F)cc2)cc(C2CC2)nc1SCC(=O)c1cccs1 4.09%
COC(=O)c1ccc(NS(=O)(=O)c2cc3c4c(c2)C(C)C(=O)N4CCC3)cc1 (centres undefined) 2.55%
Cc1c(C(C)(C)O)[nH]c2ccc(C#N)cc12 3.5%
CCOC(=O)c1cc(-c2sc(NC(=O)c3ccccc3)nc2C)n(Cc2ccccc2)n1 -1.51%
CCNC(=S)N(CCc1c(C)[nH]c2ccc(C)cc12)Cc1ccco1 -4.57%
COCCN(C(=O)c1ccccc1F)c1c(N)n(Cc2ccccc2)c(=O)[nH]c1=O -0.11%
COc1ccc2c(c1)C(C)=CC(C)(C)N2C(=O)CNCc1ccc2c(c1)OCO2 -18.1%
Fc1cccc(Cl)c1COc1ccc(-c2nnco2)cc1 0.11%
CCn1cc(-c2cc(C(=O)O)on2)c(C)n1 0.66%
COc1ccccc1CNC(=O)Cn1c(=O)oc2cc(Cl)ccc21 -2.35%
CC(C)CNC(=S)NNC(=O)c1ccccc1OC(F)F 1.02%
CCCCn1c(N)c(N(CCC(C)C)C(=O)c2ccc([N+](=O)[O-])o2)c(=O)[nH]c1=O 5.32%
O=C(NNc1cc(Cl)cc(Cl)c1)c1c(F)cccc1Cl 1.49%
Cc1ccc(NC(=O)CSc2nnc(CNC(=O)c3ccccc3F)o2)cc1 -0.39%
COc1ccc(CN2CC(C(=O)NCCN3CCN(c4ccccc4F)CC3)CC2=O)cc1 (centres undefined) -3.29%
COc1ccc(OCCCC(=O)OC(C)C(=O)Nc2ccccc2[N+](=O)[O-])cc1 (centres undefined) 9.6%
Cc1cccc(C(=O)N[C@H](C(=O)NCc2cccs2)C(C)C)c1 5.5%

activation, active:
COC(=O)[C@]12CCCCC=C1N(CCC1=CCCCC1)C(=O)[C@H](CC(=O)NCC1CCCCC1)C2 19.2%
COC(=O)c1ccc(CSc2nnc(NC(C)C)s2)cc1 16%
Cc1ccc(C(=O)NCC(=O)OCc2nnc(-c3ccccc3)o2)cc1 14.8%
CS(=O)(=O)c1ccc2nc(NC(=O)C3CCCCC3)sc2c1 14.9%
CCCCC(CC)CNC(=O)CCCCn1c(=O)[nH]c2ccsc2c1=O (centres undefined) 15.6%
CCOC(=O)[C@]12CCCC=C1N(Cc1ccc3c(c1)OCO3)C(=O)[C@H](CC(=O)NCc1cccs1)C2 23.4%
Cc1ccc2c(c1)NCC(C(=O)NC1CCC(C)CC1)O2 (centres undefined) 16.6%
O=C(Nc1ccc2c(c1)[C@@H]1C[C@@H](CC(=O)N3CCCCC3)O[C@@H](CO)[C@@H]1O2)NC1CCCCC1 15.4%
CC(C)c1cc(C(=O)O)on1 16.1%
O=C(NCCCN1CCN(c2ccccc2F)CC1)C1CCC(=O)N1C1CCCCC1 (centres undefined) 16.5%
